Data reported in the supplement of paper PMC11732987, “Enantioselective OTUD7B fragment discovery through chemoproteomics screening and high-throughput optimisation” (Communications Chemistry, 2025).

Columns and labels:
Test in all cases: log2 ratio of Biotin-Ahx-Ub-VS probe labelling (fragment/DMSO); higher = less target engagement (more negative = stronger competition), active = hit call of the paper (q ≤ 0.05, log2 ratio ≤ -1)
Conditions in all cases: compound concentration: 200 uM; treatment time: 3 h
USP34 = USP34 (UniProt Q70CQ2)
Sequence of USP34 (Q70CQ2 whole entry, the tested form may be a part): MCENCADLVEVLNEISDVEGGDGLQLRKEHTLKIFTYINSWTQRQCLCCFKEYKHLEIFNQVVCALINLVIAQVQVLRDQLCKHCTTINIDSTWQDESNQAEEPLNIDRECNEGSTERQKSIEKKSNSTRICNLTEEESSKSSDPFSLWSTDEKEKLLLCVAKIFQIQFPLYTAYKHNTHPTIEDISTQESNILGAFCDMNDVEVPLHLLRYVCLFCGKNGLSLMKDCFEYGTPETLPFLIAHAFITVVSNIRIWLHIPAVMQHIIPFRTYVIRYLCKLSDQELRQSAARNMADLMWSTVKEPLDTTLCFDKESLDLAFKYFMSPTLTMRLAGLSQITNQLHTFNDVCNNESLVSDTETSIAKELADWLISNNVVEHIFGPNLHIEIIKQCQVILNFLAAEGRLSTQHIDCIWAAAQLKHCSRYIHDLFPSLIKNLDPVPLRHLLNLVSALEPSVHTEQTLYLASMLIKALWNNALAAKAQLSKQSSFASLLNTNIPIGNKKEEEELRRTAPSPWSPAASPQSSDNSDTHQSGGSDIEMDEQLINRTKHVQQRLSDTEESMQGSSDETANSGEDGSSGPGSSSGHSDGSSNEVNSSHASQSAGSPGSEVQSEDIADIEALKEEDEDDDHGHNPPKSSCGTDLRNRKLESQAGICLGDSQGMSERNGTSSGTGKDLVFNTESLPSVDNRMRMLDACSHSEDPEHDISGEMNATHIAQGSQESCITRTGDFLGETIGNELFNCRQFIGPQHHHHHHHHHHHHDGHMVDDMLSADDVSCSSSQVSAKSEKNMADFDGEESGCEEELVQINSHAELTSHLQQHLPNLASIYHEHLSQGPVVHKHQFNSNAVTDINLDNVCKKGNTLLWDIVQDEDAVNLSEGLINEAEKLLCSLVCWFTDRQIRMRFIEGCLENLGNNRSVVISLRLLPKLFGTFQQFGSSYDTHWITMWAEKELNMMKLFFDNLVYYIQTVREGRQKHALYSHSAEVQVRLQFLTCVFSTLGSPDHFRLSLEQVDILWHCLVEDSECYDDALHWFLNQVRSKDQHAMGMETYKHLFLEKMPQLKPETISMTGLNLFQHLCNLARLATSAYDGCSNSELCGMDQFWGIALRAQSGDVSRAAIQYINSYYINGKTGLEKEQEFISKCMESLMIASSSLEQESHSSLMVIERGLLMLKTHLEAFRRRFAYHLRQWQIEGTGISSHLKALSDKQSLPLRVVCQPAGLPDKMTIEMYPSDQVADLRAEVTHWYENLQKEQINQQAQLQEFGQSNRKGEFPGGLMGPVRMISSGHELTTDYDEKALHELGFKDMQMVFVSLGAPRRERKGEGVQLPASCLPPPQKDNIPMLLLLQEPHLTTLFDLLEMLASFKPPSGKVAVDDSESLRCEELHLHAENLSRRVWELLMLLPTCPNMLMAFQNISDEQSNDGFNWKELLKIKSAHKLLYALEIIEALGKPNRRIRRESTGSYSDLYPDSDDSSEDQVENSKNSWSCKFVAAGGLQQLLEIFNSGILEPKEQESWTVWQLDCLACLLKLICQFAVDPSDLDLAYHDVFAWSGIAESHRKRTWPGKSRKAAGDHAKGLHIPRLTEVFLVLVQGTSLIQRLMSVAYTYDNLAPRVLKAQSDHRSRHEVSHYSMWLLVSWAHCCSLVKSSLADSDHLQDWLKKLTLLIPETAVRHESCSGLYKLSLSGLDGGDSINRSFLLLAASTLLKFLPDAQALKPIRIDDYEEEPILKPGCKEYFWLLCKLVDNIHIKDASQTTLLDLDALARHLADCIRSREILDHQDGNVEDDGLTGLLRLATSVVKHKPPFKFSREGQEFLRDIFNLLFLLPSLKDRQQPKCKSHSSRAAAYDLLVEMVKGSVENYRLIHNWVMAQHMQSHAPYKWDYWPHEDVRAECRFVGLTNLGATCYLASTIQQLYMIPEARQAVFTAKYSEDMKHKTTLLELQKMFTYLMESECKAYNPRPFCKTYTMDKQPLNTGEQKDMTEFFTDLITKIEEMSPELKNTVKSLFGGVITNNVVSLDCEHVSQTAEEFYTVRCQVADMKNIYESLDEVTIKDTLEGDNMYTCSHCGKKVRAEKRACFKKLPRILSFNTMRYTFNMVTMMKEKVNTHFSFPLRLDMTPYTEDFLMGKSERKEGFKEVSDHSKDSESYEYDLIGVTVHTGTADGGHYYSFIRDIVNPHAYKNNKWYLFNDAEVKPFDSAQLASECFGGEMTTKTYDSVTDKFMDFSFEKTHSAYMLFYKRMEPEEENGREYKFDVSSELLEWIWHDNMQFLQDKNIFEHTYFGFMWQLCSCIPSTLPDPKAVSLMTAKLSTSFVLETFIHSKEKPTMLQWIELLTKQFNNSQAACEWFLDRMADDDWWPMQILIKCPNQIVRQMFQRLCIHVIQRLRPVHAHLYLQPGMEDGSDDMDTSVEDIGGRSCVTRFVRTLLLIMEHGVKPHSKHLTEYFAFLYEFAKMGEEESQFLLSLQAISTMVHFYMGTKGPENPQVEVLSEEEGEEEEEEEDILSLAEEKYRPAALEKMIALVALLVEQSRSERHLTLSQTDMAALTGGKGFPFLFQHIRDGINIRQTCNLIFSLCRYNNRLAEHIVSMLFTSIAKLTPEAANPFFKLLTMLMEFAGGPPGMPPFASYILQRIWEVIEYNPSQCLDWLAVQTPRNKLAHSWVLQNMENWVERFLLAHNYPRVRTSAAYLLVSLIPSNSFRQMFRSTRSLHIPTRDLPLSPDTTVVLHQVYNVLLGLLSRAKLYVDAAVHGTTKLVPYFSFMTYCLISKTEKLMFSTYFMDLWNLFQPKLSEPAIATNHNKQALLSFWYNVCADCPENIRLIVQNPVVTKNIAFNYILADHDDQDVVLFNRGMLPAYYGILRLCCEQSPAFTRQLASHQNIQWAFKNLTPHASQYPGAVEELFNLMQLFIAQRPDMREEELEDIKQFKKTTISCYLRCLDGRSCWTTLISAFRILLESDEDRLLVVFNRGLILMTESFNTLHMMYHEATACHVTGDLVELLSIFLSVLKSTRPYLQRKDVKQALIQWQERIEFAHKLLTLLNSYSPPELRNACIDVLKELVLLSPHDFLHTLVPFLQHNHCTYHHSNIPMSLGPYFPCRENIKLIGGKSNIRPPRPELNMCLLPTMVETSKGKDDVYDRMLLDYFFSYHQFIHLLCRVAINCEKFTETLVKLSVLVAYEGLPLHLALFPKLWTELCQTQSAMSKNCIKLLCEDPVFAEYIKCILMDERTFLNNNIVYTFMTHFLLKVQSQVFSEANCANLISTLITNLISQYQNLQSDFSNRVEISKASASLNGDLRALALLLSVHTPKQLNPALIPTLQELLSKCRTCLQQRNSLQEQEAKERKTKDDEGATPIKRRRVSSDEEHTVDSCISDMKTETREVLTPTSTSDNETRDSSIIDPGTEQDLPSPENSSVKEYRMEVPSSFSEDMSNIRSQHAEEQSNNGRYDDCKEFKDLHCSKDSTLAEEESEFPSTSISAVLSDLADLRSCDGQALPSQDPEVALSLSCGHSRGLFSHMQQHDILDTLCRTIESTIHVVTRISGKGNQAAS
Outline: (§1)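 Global-median-normalised Spectronaut label-free quantities were compared by unpaired t-test, and values are average log2 ratios of fragment over vehicle. Only proteins with ≥2 unique peptides were used. HEK293T lysate (495 µg per sample) was treated in triplicate with fragment at 200 µM or vehicle for 3 h and then with Biotin-Ahx-Ub-VS at 0.5 µM final for 1 h. Labelled DUBs were then NeutrAvidin-enriched, digested with LysC and trypsin, and run by diaPASEF LC-MS/MS.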

USP36 = target: T1, USP36 (UniProt Q9P275)
T1 sequence (whole entry): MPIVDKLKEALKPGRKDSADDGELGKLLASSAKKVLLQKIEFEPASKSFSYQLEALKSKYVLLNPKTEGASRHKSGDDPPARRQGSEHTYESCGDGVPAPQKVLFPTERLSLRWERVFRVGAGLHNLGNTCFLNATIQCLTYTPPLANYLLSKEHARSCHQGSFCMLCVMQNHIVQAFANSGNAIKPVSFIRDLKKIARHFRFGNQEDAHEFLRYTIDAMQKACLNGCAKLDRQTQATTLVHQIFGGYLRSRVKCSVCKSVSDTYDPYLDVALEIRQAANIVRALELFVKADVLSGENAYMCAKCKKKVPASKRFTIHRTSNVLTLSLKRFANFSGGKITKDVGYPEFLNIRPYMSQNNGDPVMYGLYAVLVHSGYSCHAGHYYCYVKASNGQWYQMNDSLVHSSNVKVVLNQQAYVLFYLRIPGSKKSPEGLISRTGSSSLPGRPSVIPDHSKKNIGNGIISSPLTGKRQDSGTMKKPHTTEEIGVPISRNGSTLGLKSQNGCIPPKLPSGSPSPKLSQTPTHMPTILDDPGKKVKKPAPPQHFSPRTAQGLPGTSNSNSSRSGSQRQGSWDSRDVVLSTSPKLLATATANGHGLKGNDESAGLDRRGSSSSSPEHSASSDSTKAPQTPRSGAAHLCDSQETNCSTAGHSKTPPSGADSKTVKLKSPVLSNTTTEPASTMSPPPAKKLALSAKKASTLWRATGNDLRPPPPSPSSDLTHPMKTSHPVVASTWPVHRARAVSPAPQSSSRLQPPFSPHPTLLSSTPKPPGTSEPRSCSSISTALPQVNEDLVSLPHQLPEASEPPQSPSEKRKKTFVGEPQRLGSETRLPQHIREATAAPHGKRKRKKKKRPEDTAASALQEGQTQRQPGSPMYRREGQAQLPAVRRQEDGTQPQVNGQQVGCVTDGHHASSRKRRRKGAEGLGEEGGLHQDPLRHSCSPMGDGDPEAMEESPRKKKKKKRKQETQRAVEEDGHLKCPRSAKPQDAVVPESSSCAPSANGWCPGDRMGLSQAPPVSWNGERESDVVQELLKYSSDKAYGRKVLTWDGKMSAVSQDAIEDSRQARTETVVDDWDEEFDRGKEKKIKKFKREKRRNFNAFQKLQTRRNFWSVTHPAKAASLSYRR
Outline: as §1

USP38 = target: T2, USP38 (UniProt Q8NB14)
T2 sequence (whole entry): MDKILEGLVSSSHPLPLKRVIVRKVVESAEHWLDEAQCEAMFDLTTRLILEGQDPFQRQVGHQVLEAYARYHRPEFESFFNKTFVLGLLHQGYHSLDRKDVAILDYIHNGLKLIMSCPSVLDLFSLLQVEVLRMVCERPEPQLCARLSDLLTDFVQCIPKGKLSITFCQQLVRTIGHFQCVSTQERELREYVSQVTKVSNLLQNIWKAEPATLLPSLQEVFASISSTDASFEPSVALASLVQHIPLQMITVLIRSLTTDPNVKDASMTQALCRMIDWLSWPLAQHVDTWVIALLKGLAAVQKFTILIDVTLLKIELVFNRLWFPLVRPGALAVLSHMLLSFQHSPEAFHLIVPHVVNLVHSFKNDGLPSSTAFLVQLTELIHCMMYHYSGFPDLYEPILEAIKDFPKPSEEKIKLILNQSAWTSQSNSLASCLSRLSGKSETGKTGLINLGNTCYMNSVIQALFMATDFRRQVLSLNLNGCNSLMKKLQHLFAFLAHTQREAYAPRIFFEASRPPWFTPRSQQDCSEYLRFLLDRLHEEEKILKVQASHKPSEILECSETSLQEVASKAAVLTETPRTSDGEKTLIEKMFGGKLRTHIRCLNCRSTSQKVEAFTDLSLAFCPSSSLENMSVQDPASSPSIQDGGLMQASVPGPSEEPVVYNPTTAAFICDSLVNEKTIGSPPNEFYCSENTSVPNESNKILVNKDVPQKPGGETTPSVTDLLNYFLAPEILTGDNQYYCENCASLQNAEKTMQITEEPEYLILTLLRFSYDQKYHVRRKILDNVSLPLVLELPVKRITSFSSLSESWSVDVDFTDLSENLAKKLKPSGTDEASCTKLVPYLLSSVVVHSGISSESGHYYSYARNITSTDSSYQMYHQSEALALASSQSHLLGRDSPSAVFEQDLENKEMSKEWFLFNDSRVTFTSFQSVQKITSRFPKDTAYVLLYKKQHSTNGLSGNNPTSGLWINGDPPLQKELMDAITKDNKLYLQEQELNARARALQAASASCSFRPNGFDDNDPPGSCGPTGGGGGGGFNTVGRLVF
Outline: as §1

USP39 = target: T3, USP39 (UniProt Q53GS9)
T3 sequence (whole entry): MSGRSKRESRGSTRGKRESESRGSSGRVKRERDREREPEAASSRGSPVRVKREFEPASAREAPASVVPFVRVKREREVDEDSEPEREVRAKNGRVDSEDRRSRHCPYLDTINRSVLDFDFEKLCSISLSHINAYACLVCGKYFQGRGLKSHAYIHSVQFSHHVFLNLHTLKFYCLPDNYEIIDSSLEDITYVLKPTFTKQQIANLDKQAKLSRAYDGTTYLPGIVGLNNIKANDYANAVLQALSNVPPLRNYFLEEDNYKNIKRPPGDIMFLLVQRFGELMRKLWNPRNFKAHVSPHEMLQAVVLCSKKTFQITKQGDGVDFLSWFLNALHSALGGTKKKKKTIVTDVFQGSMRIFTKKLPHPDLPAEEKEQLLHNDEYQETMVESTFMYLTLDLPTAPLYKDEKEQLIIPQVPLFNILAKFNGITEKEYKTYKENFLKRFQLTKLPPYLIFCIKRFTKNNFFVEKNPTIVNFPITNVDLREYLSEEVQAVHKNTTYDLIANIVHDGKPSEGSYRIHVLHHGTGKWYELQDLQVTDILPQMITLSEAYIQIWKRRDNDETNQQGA
Outline: as §1

USP4 = target: T4, USP4 (UniProt Q13107)
T4 sequence (whole entry): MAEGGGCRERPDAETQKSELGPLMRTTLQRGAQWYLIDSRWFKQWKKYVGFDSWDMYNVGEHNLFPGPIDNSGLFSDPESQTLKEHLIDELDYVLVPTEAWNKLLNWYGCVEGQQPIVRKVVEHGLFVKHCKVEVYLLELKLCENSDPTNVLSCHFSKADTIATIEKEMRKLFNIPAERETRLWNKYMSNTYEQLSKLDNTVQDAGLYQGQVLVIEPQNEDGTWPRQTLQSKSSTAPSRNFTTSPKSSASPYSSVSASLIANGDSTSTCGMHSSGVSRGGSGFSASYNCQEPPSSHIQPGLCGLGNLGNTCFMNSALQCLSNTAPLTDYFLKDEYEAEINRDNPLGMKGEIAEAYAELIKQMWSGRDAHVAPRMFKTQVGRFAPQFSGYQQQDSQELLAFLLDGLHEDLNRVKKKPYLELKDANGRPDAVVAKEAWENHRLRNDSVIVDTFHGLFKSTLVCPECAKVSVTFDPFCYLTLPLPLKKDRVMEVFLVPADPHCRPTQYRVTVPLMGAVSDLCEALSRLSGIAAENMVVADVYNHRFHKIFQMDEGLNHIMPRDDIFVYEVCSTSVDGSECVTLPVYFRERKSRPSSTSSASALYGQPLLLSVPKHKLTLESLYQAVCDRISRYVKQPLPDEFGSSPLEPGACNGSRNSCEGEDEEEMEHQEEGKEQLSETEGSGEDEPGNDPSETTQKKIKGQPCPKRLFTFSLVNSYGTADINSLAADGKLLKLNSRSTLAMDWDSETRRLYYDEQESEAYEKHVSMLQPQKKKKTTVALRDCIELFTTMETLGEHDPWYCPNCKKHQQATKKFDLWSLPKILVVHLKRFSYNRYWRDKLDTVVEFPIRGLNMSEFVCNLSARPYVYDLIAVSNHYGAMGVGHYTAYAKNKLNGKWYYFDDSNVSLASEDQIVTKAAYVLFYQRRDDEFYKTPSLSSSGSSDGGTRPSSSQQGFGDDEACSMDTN
Outline: as §1

Measured: log2 ratio of Biotin-Ahx-Ub-VS probe labelling

O=C(CCl)N1CCCCCC1c1ncon1 (stereo not given)
inactive: USP34 0.0612 | USP36 -0.0657 | USP38 0.0218 | USP39 -0.043 | USP4 -0.0581
